Screen size: about 340,000 compounds; about 3,300 (0.97%) were called active.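 How the source made its calls: active means maximum activity change below -70%; inconclusive means maximum activity change from -70% to -50%; inactive means maximum activity change above -50%.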 The entries come from a sample that favours actives as a whole.

Among the data in PubChem BioAssay AID720553 (National Center for Advancing Translational Sciences (NCATS), 2013) are activity change values, retold here.
On the % scale 0 is the no-effect control and ±100 the full control effect.

The experiment relates to Potassium voltage-gated channel subfamily H member 2, brain isoform KCNH2 3.1 (human). Put plainly: qHTS for Inhibitors of KCHN2 3.1: Mutant qHTS. Conditions: U2OS KCNH2 3.1, thallium flux FluxOr; hits give low values. Summed up:
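Measured as rate of thallium-driven FluxOr signal in transduced U2OS cells carrying the 3.1 channel, read kinetically for 2 min upon stimulation; values are rate constants scaled to DMSO control wells.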
(In qHTS, concentration-response curves come from the screen itself.)
Consider `CCOc1ccc(CCNC(=O)COC(=O)c2ccc(C)c(S(=O)(=O)N3CCOCC3)c2)cc1OCC`, for which the activity change was 11.9% (inactive). For `O=C(c1ncn2c1c(=O)[nH]c1ccccc12)N1CCc2ccccc2C1` the value was -7.26% (inactive); for `CCC(C)NC(=O)c1ccc(N2CCC3(CC2)OCCO3)c([N+](=O)[O-])c1` (stereo not drawn), 15.4% (inactive); for `O=C1c2ccccc2-c2ccccc2NC1O` (stereo not drawn), 2.59% (inactive). Turning to `O=C(c1ccc(Cl)c([N+](=O)[O-])c1)N1CCN(c2ccccc2)CC1`, the activity change is 9.67% (inactive).

For `COc1ccccc1C(=O)Nc1ccnn1C1CCN(Cc2cnn(C)c2)CC1`, the activity change was -32.4% (inactive). For `CCOc1ccc(C2c3[nH]c4ccccc4c3CCN2Cc2cccn2-c2ncccn2)cc1` (stereo not drawn) the value was -73.3% (active). In the case of `CN1OC[C@@H]2CN(S(=O)(=O)c3cccc(C(F)(F)F)c3)[C@H](c3ccc(-c4cc5ccccc5o4)cc3)C[C@@H]21` it was -6.35% (inactive); in that of `O=C(CSc1ncn[nH]1)Nc1nc2c(F)c(F)c(F)cc2s1`, -9.38% (inactive); in that of `O=C(c1ccc(OC2CCN(Cc3ccccn3)CC2)cc1)N1CCCCCC1`, 10% (inactive). In the case of `Cc1ccc(S(=O)(=O)N2CCOCC2)cc1NC(=O)c1ccncc1` it was 0.781% (inactive).

With `Cc1cccnc1NC(=O)CSc1nnc(COc2ccc(C(C)C)cc2)n1C`, the activity change is 13.2% (inactive). For `O=C(/C=C/c1ccc(Cl)cc1)N1CCN(c2ccccc2[N+](=O)[O-])CC1` the value was -108% (active); for `Cc1onc(-c2ccccc2)c1-c1nnc(COC(=O)c2ccc(N(C)C)cc2)o1`, -2.8% (inactive). With `C=CCn1c(C23CC4CC(CC(C4)C2)C3)n[nH]c1=S`, the activity change was -5.08% (inactive). Take `Cn1c(=O)c(=O)n(C)c2cc(S(=O)(=O)CCC(=O)N3CCCCC3)ccc21`: the activity change was -86.6% (active). As to `COc1cc(C(=O)NC2CCN(Cc3ccccc3)CC2)cc(Cl)c1OC(C)C`, the activity change was -16.6% (inactive). In the case of `Cc1ccc(C(=O)OCC(=O)NC2CCCCCCC2)cc1C` it was 8.83% (inactive); in that of `CCc1cc(C(=O)N(CC)CC(=O)Nc2c(F)cccc2F)sc1C`, 6.15% (inactive). In the case of `CC(C)c1c(C(=O)N/N=C/c2ccc(-c3ccccc3)cc2)nnn1-c1nonc1N` it was -1.92% (inactive). In the case of `Cc1ccc(NC(=S)N/N=C2/CCCc3c(C)cc(C)cc32)cc1` it was -3.22% (inactive); in that of `Cc1nn(-c2ncccn2)c2c1C(=O)CC(C)(C)C2Br` (stereo not drawn), -151% (active); in that of `C[C@H]1CN([C@@H](C)CO)C(=O)c2cc(Br)cnc2O[C@H]1CN(C)S(=O)(=O)c1cccs1`, -4.3% (inactive).

With `C[C@H]1CN([C@@H](C)CO)C(=O)c2cc(-c3cccc(F)c3)cnc2O[C@@H]1CN(C)S(C)(=O)=O`, the activity change is 8.27% (inactive). Regarding `CCOC(=O)CSc1nc2c(sc(=S)n2CCc2ccccc2)c(=O)n1Cc1ccco1`, the activity change was -91% (active).

Turning to `COc1cc2nnn(-c3ccncc3)c2cc1OC`, the activity change was -4.09% (inactive). `CCCCN(C(C)=O)c1ccc2c(c1)C1CC2CCN1Cc1ccccc1` (stereo not drawn): the activity change was 0.966% (inactive).

`O=C(Nc1ccncc1)c1ccccc1[N+](=O)[O-]`: the activity change is 8.15% (inactive). For `O[C@H]1CN(Cc2cccs2)[C@@H](c2ccc(Cl)cc2)C[C@@H]1n1cc(C2CC2)nn1` the value was 1.17% (inactive); for `C[C@H]1CN([C@@H](C)CO)S(=O)(=O)c2ccc(-c3cccc(F)c3)cc2O[C@@H]1CN(C)C`, -7.52% (inactive). In the case of `Nc1nnc(SCC(=O)NCC(=O)Nc2ccc(F)c(F)c2F)s1` it was -119% (active); in that of `CC1(C)CN(Cc2cccnc2)C(=O)[C@H]1CC(=O)Nc1ccc(Br)cc1`, -12% (inactive). `Cc1[nH]c2ccccc2c1CCN(Cc1cccs1)C(=S)NC(C)(C)C`: the activity change was -70.5% (active). As for `C[C@@H]1Cn2cnc(C(=O)Nc3ccc(CNC(=O)OC(C)(C)C)cc3)c2C(=O)N1`, the activity change was -19.4% (inactive).

Take `CC1(C)OC(=O)C2=C(CC(c3ccccc3)OC2CCc2ccccc2)O1` (stereo not drawn): the activity change was -4.16% (inactive). Take `CC(=O)Nc1ccc(SCC(=O)NC(=O)c2ccc(Cl)cc2)cc1`: the activity change is -9.69% (inactive). Regarding `CCc1cc(C(=O)c2ccc(OC)cc2)c(NC(=O)CN2CCN(C)CC2)s1`, the activity change is -103% (active).

`C[C@@H]1CN([C@@H](C)CO)C(=O)CCCn2nncc2CO[C@H]1CN(C)C(=O)Nc1ccc(C(F)(F)F)cc1`: the activity change is -12.6% (inactive). In the case of `CCOCCCN(C)C1CCN(C(=O)c2oc3ccccc3c2NC(=O)COc2cccc(C)c2)CC1` it was -107% (active); in that of `O=C(CN1CCN(C(=O)c2ccco2)CC1)Nc1ccc2c(c1)OCO2`, 0.979% (inactive). In the case of `CC1=C(C(=O)N(C)C)CC(CC(=O)NCCc2ccccn2)C(=O)N1CCC1=CCCCC1` (stereo not drawn) it was 6.34% (inactive); in that of `Cc1cccc(C(=O)C(O)(c2ccccc2)C2CCCCC2=O)c1` (stereo not drawn), -14.9% (inactive); in that of `Cc1[nH]c2ccccc2c1C(=O)C(=O)NCc1nnnn1-c1cccc(F)c1`, -6.04% (inactive).

Take `COc1ccc(C2=NS(=O)(=O)N(C)C(C(=O)NC(C)c3ccccc3)=C2)cc1` (stereo not drawn): the activity change was -85% (active). In the case of `COC(=O)c1c(NC(=O)c2ccccc2F)sc2c1C(C(=O)OC)CC2` (stereo not drawn) it was -2.07% (inactive); in that of `C[C@@H]1CN([C@H](C)CO)C(=O)c2cc(Br)cnc2O[C@@H]1CN(C)Cc1cncnc1`, 6.02% (inactive). In the case of `O=C(NCc1ccccc1CN1CCCC1)c1cccc(S(=O)(=O)Nc2ccc(F)cc2)c1` it was -81.1% (active); in that of `CCOC(=O)Cn1c(=O)n(Cc2ccc(OC)cc2)c(=O)c2cccnc21`, -6.36% (inactive); in that of `O=C1[C@H]2[C@@H](c3ccc(F)cc3)N3C(=O)N(c4ccc(C(F)(F)F)cc4)C(=O)[C@@]3(Cc3ccccc3)[C@H]2C(=O)N1C1CCCCC1`, -14.9% (inactive). As for `c1ccc(CNCc2ccc(CNCc3ccccc3)cc2)cc1`, the activity change is 1.02% (inactive). In the case of `CCc1cc(-c2nnn(CCC3COCCO3)c2CC)ccc1-c1cn(Cc2ccc3ccccc3c2)nn1` (stereo not drawn) it was 0.058% (inactive); in that of `CC1CCN(CC(O)COc2ccc(C(=O)c3ccccc3)cc2)CC1` (stereo not drawn), -6.71% (inactive); in that of `COc1ccc(SC[C@H](Cc2ccccc2)N2CCN(CCc3ccccc3)CCC2=O)cc1`, -105% (active). On to `O=C(Nc1ccc(N2CCOCC2)c(Cl)c1)c1ccc(S(=O)(=O)N2CCOCC2)cc1`, for which the activity change was -3.05% (inactive). In the case of `CC(C)(C)N(CC#CCC(O)(c1ccccc1)C1CCCC1)CCO` (stereo not drawn) it was -6.97% (inactive). In the case of `Cc1ccc(S(=O)(=O)NN=C2CC(C)(C)CC(=O)C2(C)C)cc1`, the activity change was -9.11% (inactive). In the case of `CCCNC(=O)c1ccc(N2CCC3(CC2)CC(c2ccc(Cl)cc2)=NO3)c([N+](=O)[O-])c1` it was -83.7% (active). For `Cc1noc(/C=C/c2ccco2)c1S(=O)(=O)N1CCC(C(=O)Nc2ccc(Cl)cn2)CC1`, the activity change was -73.5% (active). Take `O=C(COC(=O)c1ccc(S(=O)(=O)N2CCCCCC2)cc1)Nc1ccccc1C(F)(F)F`: the activity change was -2.65% (inactive). For `COc1cccc(CC2(CO)CCCN(Cc3nc(-c4cccs4)oc3C)C2)c1` (stereo not drawn) the value was -14.6% (inactive); for `CC(C)C1CCN(C(=O)C2CCC(=O)N(C3CCCCCC3)C2)CC1` (stereo not drawn), -5.43% (inactive); for `COc1ccc(C(=O)N2CCC(C(=O)Nc3ccc(C)cc3)CC2)cc1`, -27% (inactive). For `C[C@H]1CCC(=O)N([C@H](CSc2ccccc2)Cc2ccccc2)CC1`, the activity change is 2.57% (inactive).

Regarding `CC(=O)Nc1ccc(CN2CCC(Oc3ccc(C(=O)N4CCCC4)cc3)CC2)cc1`, the activity change was 9.17% (inactive).

As to `COCCN(C(=O)COC(=O)Cc1cccc(OC)c1)c1c(N)n(Cc2ccccc2)c(=O)[nH]c1=O`, the activity change is 8.15% (inactive).

For the compound `C[C@@H]1CN([C@@H](C)CO)C(=O)CCCn2cc(nn2)CO[C@H]1CN(C)S(=O)(=O)c1ccc(-n2cccn2)cc1`, the activity change was 7.17% (inactive).

As for `COc1cc(-c2nnc(NC(=O)CS(=O)(=O)c3ccc(Cl)cc3)o2)cc(OC)c1OC`, the activity change was 3.81% (inactive).

Take `O=S1(=O)CCN(Cc2ccccc2)CC1`: the activity change was -7.16% (inactive).

In the case of `CCOC(=O)C=Cc1ccc(C(=O)OCC)[nH]1`, the activity change is 6.88% (inactive).

For the compound `CN1CCn2cnc(C(=O)NCC(=O)OC(C)(C)C)c2C1=O`, the activity change was 8.04% (inactive). In the case of `CCc1nc2c(=O)[nH]cnc2o1` it was 2.34% (inactive); in that of `CSc1ccc(NC(=O)N2CC(C)OC(C)C2)cc1` (stereo not drawn), 8.24% (inactive); in that of `CC(=NNC(N)=O)C1CC2CCC1CC2` (stereo not drawn), 0.306% (inactive). For `COc1ccc(CN2CCNC(=O)C2CC(=O)NCc2cn[nH]c2-c2ccccc2)c(F)c1` (stereo not drawn) the value was -3.5% (inactive); for `Cc1ccc(C(=O)NNc2ncnc3ccccc23)cc1`, -135% (active); for `CC1=C(C(=O)N2CCOCC2)CC(CC(=O)NCc2cccc3ccccc23)C(=O)N1CCC1=CCCCC1` (stereo not drawn), 1.47% (inactive). Regarding `CCOC(=O)N1CCN(Cc2nc(N)nc(Nc3ccc(C)cc3)n2)CC1`, the activity change was -78.5% (active). In the case of `COc1ccc(C(C)(C)C)cc1NC(=O)CN(C)C1=NS(=O)(=O)c2ccccc21` it was -5.7% (inactive); in that of `O=C(Nc1cccc(C(=O)O)c1)/C(=C\c1ccccc1)NC(=O)c1ccc(Br)o1`, 3.42% (inactive). For `CC[C@]1(C(=O)OC)[C@H]2C(=O)N(Cc3ccccc3)C(=O)[C@H]2[C@H]2CN=C(SCc3ccccc3)N21` the value was 14.7% (inactive). `O=C(NCCOc1ccccc1)c1ccccc1F`: the activity change was 2.92% (inactive). In the case of `C#CC(CCN1CCCCC1)(OC)c1ccccc1` (stereo not drawn), the activity change is 58.1% (inactive). `O=Nc1c(O)cc(O)c2ccccc12`: the activity change is 4.37% (inactive).
